Screening data as filed in PubChem BioAssay.
IDH1 R132H inh = human IDH1 R132H inhibition; AID 602179; IDH1-R132H enzyme, NADPH consumption, diaphorase/resazurin fluorescence; Potency, µM (titrated, usually from 76.6 µM), most hits filed as inhibitors; O75874; 0.093% of 390,000 active; note: nearly all actives have a fitted effect of over 65% in size
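IDH1-R132H (0.5 ug/mL) preincubated 30 min with compound, then NADPH (0.016 mM) and alpha-KG (2 mM) added; 80 min at RT, pH 7.5. Remaining NADPH coupled via diaphorase/resazurin to fluorescence (540/590 nm); concentration-response curves normalized to no-enzyme control.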
Nrf2 inh = Nrf2 pathway inhibition; A549 ARE-Fluc reporter, luciferase luminescence, 18-24 h; Potency, µM (top dose mostly 46 µM), usual class: inhibitors; 2.1% of 360,000 active; AID 504444; note: nearly all actives have a fitted effect of over 60% in size
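Reporter: ARE-Fluc in A549. Exposure: 18-24 h, 37 °C, 5% CO2, 5% FBS OPTI-MEM. Readouts: fluorescent cytotoxicity (CellTiter-Fluor), then luminescent Nrf2 signal after BugLite.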
A549 tox-1 = A549 cytotoxicity, counter-screen for Nrf2 inhibitors; A549 ARE-Fluc cells, CellTiter-Fluor viability, 18-24 h; Potency, µM (series often up to 46 µM), actives largely listed as inhibitors; 0.16% of 390,000 active
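A549 ARE_Fluc cells in 5% FBS OPTI-MEM were exposed to compounds in concentration-response for 18-24 h at 37 deg C. Viability was read by CellTiter-Fluor fluorescence (Ex 405/Em 525) after 30 min, before the luciferase read.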
Nrf2 activator = Nrf2 pathway activation | AREc32 ARE-luciferase reporter (MCF7-derived line), luminescence, 24 h | Potency, µM (top dose mostly 46.1 µM), hits mostly activators | 0.31% of 410,000 active; note: nearly all actives have a fitted effect of over 65% in size
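AREc32 cells carrying an ARE-driven firefly luciferase, 1000 cells/well in OPTI-MEM with 5% FBS, dosed after overnight attachment and incubated 24 hr at 37 deg C. Steady-Glo luminescence read after 30 min at RT.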
ALOX12 inh = ALOX12 (human) lipoxygenase inhibition. purified 12hLO, xylenol orange hydroperoxide absorbance. Potency, µM (doses to about 108 µM), actives largely listed as inhibitors. 1.1% of 580,000 active. P18054
Target sequence (P18054 whole entry, looked up): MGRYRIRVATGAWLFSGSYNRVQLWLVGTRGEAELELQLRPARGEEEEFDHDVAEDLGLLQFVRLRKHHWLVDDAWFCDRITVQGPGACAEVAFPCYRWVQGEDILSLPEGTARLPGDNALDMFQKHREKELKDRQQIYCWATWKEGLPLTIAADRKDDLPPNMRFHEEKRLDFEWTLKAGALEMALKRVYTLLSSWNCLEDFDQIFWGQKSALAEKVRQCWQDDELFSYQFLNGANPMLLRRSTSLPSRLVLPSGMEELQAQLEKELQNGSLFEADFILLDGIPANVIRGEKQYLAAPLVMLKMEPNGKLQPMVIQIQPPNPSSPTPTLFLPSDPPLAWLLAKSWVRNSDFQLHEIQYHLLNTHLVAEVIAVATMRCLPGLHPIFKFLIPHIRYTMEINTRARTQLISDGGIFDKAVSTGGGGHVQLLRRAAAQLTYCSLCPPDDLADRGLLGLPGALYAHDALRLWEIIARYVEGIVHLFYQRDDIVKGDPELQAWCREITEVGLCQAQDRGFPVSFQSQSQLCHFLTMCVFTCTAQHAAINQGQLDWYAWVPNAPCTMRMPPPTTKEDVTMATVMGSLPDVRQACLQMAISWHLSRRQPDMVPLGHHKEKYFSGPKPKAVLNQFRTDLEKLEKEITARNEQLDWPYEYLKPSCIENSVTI
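Purified human 12hLO at 150 nM in 25 mM Hepes, 0.01% Triton X-100, pH 7.0, preincubated 15 min at room temperature with compound. Reaction started with 40 uM arachidonic acid, 30 min at room temperature. Hydroperoxide measured by Fe-xylenol orange, 573/405 nm absorbance ratio.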
LDHA inh = blocks human lactate dehydrogenase A; P00338; 0.15% of 480,000 active; activity change, % (values are at about 110 or 230 µM); purified LDHA, NADH/diaphorase-resazurin fluorescence; hits give low values; in the data active = activity change below about -30%; inconclusive = mostly about -25% to -30%
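Resorufin fluorescence (ex540/em590), read at 0 and 20 min after diaphorase/resazurin addition, reports the NADH left after a 5 min room-temperature reaction of 2 nM human LDH5 with 0.06 mM NADH and 0.2 mM pyruvate.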
FLuc counter 3 = firefly luciferase inhibition, Nrf2 hit validation. shares compounds with Nrf2 inh. purified firefly luciferase, luminescence inhibition. Potency, µM (highest dose often 57.5 µM), usual class: inhibitors. 4% of 1,400 active. AID 720522; note: nearly all actives have a fitted effect of over 65% in size
A549 tox-2 = toxic to A549 ARE-Fluc cells in Nrf2 counterscreen; shares compounds with Nrf2 inh; A549 ARE-Fluc cells, cytotoxicity counterscreen; Potency, µM (series often up to 46.1 µM), actives largely listed as inhibitors; 2% of 1,400 active; AID 720523;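 note: cells exposed to compounds for 18 to 24 hours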
ARE-Fluc inh = confirmation of Nrf2 inhibitors in A549 ARE reporter cells | A549 ARE-firefly luciferase reporter, luminescence | shares compounds with Nrf2 inh | AID 720524 | Potency, µM (top dose mostly 46.1 µM), actives largely listed as inhibitors | 74% of 1,400 active; note: nearly all actives have a fitted effect of over 65% in size
Large screens that a line does not name were inactive (follow-up assays come after a bar, where shown). An excerpt weighted towards active compounds, which were near 2.7% of everything screened. Unless noted, calls come from the whole dose curve; as a rule, active = well fitted curve in the direction sought with a large enough effect; inconclusive = small, poorly fitted or top-dose-only effect, or another doubt; inactive = no such curve, though single readings can be large; an effect the other way counts as inactive or inconclusive.

CN(c1ccc([N+](=O)[O-])c2cnccc12)C1CCCCC1	none (no result: IDH1 R132H inh, Nrf2 inh, A549 tox-1, Nrf2 activator)
COc1c(/C=C(\C)[N+](=O)[O-])cc2c(c1OC)OCO2	ALOX12 inh inconclusive (no result: IDH1 R132H inh, Nrf2 inh, A549 tox-1, Nrf2 activator)
COc1cc2cc(C(=O)N3CC(COS(C)(=O)=O)c4ccc(O)cc43)[nH]c2c(OC)c1OC (stereo not given)	Nrf2 inh 0.058µM, A549 tox-1 inconclusive (no result: ALOX12 inh) | FLuc counter 3 inactive | A549 tox-2 inconclusive | ARE-Fluc inh inconclusive
COc1ccc2c(c1)C1(CCN(C(=O)Nc3ccccc3OC)C1)C(=O)N2 (stereo not given)	none (no result: IDH1 R132H inh, Nrf2 inh, A549 tox-1, Nrf2 activator, LDHA inh)
Cc1cccc(CC(=O)N2CC(N(Cc3ccccc3)C3CCOCC3)C2)c1	none (no result: IDH1 R132H inh, Nrf2 inh, A549 tox-1, Nrf2 activator, LDHA inh)
Cc1ccc2c(n1)N(C)[C@H](CO)CCN(CC(C)C)C2	none (no result: IDH1 R132H inh, Nrf2 inh, A549 tox-1, Nrf2 activator, LDHA inh)
COC(=O)c1ccccc1-n1c(C)nc2ccccc2c1=O	none (no result: Nrf2 inh)
CC(C)CN1C[C@@H]2OCC(=O)N(CC(N)=O)[C@@H]2C1	none (no result: IDH1 R132H inh, Nrf2 inh, A549 tox-1, Nrf2 activator, LDHA inh)
CCCCCn1c(=O)c(C(=O)Nc2cnccn2)c(O)c2ccccc21	Nrf2 inh 4.61µM, A549 tox-1 inconclusive | FLuc counter 3 inactive | A549 tox-2 inconclusive | ARE-Fluc inh 5.8µM
COC(=O)c1ccc(CBr)cc1	ALOX12 inh inconclusive (no result: IDH1 R132H inh, Nrf2 inh, A549 tox-1, Nrf2 activator)
C=CCN1CCC2(CCC1=O)CN(C(=O)Cc1cccnc1)CCN2C (stereo not given)	none (no result: IDH1 R132H inh, Nrf2 inh, A549 tox-1, Nrf2 activator, LDHA inh)
O=C(Nc1ccc(OC(=O)N2CCCCC2)cc1)N1CCOCC1	Nrf2 inh 9.2µM | FLuc counter 3 inactive | A549 tox-2 inactive | ARE-Fluc inh 5.17µM
O=C(O)c1cccc2nc3ccccc3nc12	Nrf2 inh 2.31µM, ALOX12 inh inconclusive | FLuc counter 3 inactive | A549 tox-2 inactive | ARE-Fluc inh 3.26µM
CC[C@@]1(O)C(=O)OCc2c1cc1n(c2=O)Cc2cc3c(N)cccc3nc2-1	Nrf2 inh 0.651µM, A549 tox-1 inconclusive | FLuc counter 3 inactive | A549 tox-2 inconclusive | ARE-Fluc inh 0.259µM
CCCCCn1c(=O)c(C(=O)Nc2cc(C)ccn2)c(O)c2ccccc21	none
CCCCCCCn1c(=O)c(C(=O)Nc2cnccn2)c(O)c2ccccc21	Nrf2 inh 4.11µM, A549 tox-1 inconclusive | FLuc counter 3 inactive | A549 tox-2 inconclusive
Nc1c(C(=O)Nc2ccc(OC(F)(F)F)cc2)sc2nc3c(cc12)N1CCC3CC1	Nrf2 inh 6.51µM | FLuc counter 3 inactive | A549 tox-2 inactive
CC1Oc2cc3c(-c4c(O)cc(O)c5c(O)c6c(cc45)OC(C)C(C)C6=O)c(O)cc(O)c3c(O)c2C(=O)C1C (stereo not given)	Nrf2 inh 4.61µM, A549 tox-1 inconclusive (no result: ALOX12 inh) | FLuc counter 3 inactive | A549 tox-2 inactive | ARE-Fluc inh 9.2µM
CC[C@H]1CN2CC[C@H]1C[C@@H]2CNC(=O)c1ccc(-c2ccccc2)cc1	none (no result: IDH1 R132H inh, Nrf2 inh, A549 tox-1, Nrf2 activator, LDHA inh)
CCCCn1c(=O)c(C(=O)Nc2ncccc2C)c(O)c2ccccc21	Nrf2 inh inconclusive
CCCCCCn1c(=O)c(C(=O)Nc2ncccc2C)c(O)c2ccccc21	Nrf2 inh 8.2µM | FLuc counter 3 inactive | A549 tox-2 inactive | ARE-Fluc inh inconclusive
C=CCN(C)C(=O)[C@H]1CN2CCC1C[C@@H]2Cn1cc(COC)nn1 (stereo not given in full)	none (no result: IDH1 R132H inh, Nrf2 inh, A549 tox-1, Nrf2 activator, LDHA inh)
Cc1ccc2c(C)c3ccc4ccccc4c3c[n+]2c1	Nrf2 inh 2.59µM, A549 tox-1 inconclusive | FLuc counter 3 inactive | A549 tox-2 inactive | ARE-Fluc inh 5.8µM
